In PubChem BioAssay one finds inhibition data, which are given here for 17 compounds.

By inhibition is commonly meant the drop in the measured response relative to a control, in per cent.

The source made the active and inactive calls. The rule behind the calls is not given here.

Sequence of Pantothenate synthetase (Mycobacterium tuberculosis (strain ATCC 25618 / H37Rv)) (P9WIL5 whole entry, looked up): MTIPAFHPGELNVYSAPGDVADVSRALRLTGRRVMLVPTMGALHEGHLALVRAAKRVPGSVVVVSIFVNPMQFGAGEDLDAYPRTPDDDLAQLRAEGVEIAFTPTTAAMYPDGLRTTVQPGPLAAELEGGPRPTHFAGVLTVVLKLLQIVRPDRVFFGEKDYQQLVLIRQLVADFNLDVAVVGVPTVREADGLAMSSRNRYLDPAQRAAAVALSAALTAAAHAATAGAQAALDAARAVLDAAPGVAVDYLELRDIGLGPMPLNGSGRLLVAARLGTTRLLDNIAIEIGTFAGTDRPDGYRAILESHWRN

This experiment addresses Pantothenate synthetase (Mycobacterium tuberculosis (strain ATCC 25618 / H37Rv)) (UniProt P9WIL5). The experiment in a line: Coupled enzyme confirmation of inhibitors against recombinant Mtb PanC (AID 375).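 Note: 0% = full reaction with vehicle and 100% = no enzyme background.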 Particulars: coupled enzyme assay; at 10 µM, stronger effect = higher value.
`COC(=O)C1=C(N)Oc2cc(C)n(Cc3ccncc3)c(=O)c2C1c1cccnc1` (configuration not stated): the inhibition is 0% (inactive).
On to `COc1cccc(-c2cc(C(=O)Nc3c(C)nn(Cc4ccccc4)c3C)no2)c1`, for which the inhibition was 0% (inactive).
Consider `COc1ccc(OC)c(C2=NOC(C(=O)NCCN3CCOCC3)C2)c1` (configuration not stated), for which the inhibition is 0% (inactive).
As for `COc1cccc(OCCOCCN(C)CCO)c1`, the inhibition was 2% (inactive).
Then `O=C(Nc1nnc(C2CCCCC2)s1)c1cccs1`, with 8% (inactive); and `Nc1nc2ccccc2n1C(=O)CCc1ccccc1`, with 0% (inactive); and `O=C1CSC(c2cn(-c3ccccc3)nc2-c2cccs2)N1CC1CCCO1` (configuration not stated), with 2% (inactive).
`Cc1cc(NS(=O)(=O)Cc2ccccc2)cc(C)c1OCC(=O)N1CCOCC1`: the inhibition is 4% (inactive).
Then `Cc1cnc(NC(=O)CSc2nnc(-c3ccccc3)n2Cc2ccccc2)s1`, with 0% (inactive); and `Oc1ccc(/C=C/c2cc(O)cc(O)c2)cc1`, with 0% (inactive).
As to `Cc1ccc2c(c1)-c1cc(C)nn1C(c1ccc3c(c1)OCO3)N2` (configuration not stated), the inhibition is 0% (inactive).
For `O=C(C1CCCO1)N1CCN(C(c2ccccc2)c2ccccc2)CC1` (configuration not stated), the inhibition was 0% (inactive).
In the case of `Cc1c(NC(=O)CSc2nnc3sc4ccccc4n23)c(=O)n(-c2ccccc2)n1C`, the inhibition is 0% (inactive).
`COc1cc(-c2noc(-c3ccccc3C(=O)NCc3ccco3)n2)cc(OC)c1OC`: the inhibition is 9% (inactive).
For the compound `CC(=O)C(Sc1ncnc2c1nnn2-c1ccc(F)cc1)C(=O)N(C)C` (configuration not stated), the inhibition was 0% (inactive).
Turning to `COC(=O)c1ccc(COC(=O)c2c(C)nn(Cc3ccccc3Cl)c2Cl)o1`, the inhibition was 0% (inactive).
Consider `CCn1ncc(Cl)c1C(=O)Nc1ccncc1`, for which the inhibition is 3% (inactive).
